Results as given in PubChem BioAssay (Tox21).
Inconclusive results are not listed. Calls of active or inactive are those of the source. Calls follow the shape of the full dose curve.

Columns and labels:
[1] = target: Acetylcholinesterase (Homo sapiens) (UniProt P22303); assay: Acetylcholinesterase (AChE) small molecule antagonists: colormetric cell-based qHTS assay (AID 1347395); also: nearly all actives have a fitted effect of over 30% in size; also: potency is read from the fitted curve at half-maximal effect
Sequence of Acetylcholinesterase (Homo sapiens) (P22303 whole entry, looked up): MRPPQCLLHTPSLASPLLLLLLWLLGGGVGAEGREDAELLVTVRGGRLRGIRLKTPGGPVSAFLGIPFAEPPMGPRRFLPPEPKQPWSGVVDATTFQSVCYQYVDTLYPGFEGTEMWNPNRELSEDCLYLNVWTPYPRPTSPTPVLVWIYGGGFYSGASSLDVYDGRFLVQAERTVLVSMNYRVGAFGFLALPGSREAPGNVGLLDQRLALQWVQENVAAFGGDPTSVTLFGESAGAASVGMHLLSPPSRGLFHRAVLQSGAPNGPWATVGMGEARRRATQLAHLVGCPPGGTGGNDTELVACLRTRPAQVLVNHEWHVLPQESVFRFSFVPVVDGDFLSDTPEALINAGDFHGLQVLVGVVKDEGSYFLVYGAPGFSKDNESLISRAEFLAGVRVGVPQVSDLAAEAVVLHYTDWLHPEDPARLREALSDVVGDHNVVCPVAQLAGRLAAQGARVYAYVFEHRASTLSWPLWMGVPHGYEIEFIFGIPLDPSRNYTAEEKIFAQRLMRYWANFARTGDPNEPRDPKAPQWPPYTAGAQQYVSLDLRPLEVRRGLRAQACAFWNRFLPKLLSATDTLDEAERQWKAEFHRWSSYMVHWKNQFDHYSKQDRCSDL
Summary of the method: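 AChE inhibition read colorimetrically via DTNB–thiocholine in SH-SY5Y cells. Compound 30 min, substrate 90 min, both 37 C.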

[2] = target: Acetylcholinesterase (Homo sapiens) (UniProt P22303); assay: Acetylcholinesterase (AChE) small molecule antagonists: enzyme-based qHTS assay (AID 1347397); conditions: Potency: AChE enzyme activity inhibition; outcome: AChE enzyme activity inhibition; also: nearly all actives have a fitted effect of over 55% in size; also: potency is read from the fitted curve at half-maximal effect
Summary of the method: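 Human recombinant acetylcholinesterase; substrate acetylthiocholine; thiocholine quantified with DTNB (colorimetric). Compound preincubation 30 min RT; reaction 10 min RT.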

[3] = target: Acetylcholinesterase (Homo sapiens) (UniProt P22303); assay: Acetylcholinesterase (AChE) small molecule antagonists: fluorescence cell-based qHTS assay (AID 1347398); conditions: Potency: AChE activity; outcome: AChE activity; also: nearly all actives have a fitted effect of over 50% in size; also: potency is read from the fitted curve at half-maximal effect
Summary of the method: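 Thiocholine generated from acetylthiocholine by SH-SY5Y cell AChE is detected with Thiolite Green (Ex/Em 490/520 nm) after 40 min at room temperature, following 30 min compound pretreatment at 37 C.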

[4] = target: Acetylcholinesterase (Homo sapiens) (UniProt P22303); assay: Acetylcholinesterase (AChE) small molecule antagonists: enzyme-based qHTS assay with human liver microsomes (AID 1347399); conditions: Potency: qHTS inhibition; outcome: qHTS inhibition; also: nearly all actives have a fitted effect of over 60% in size
Summary of the method: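 Recombinant human AChE (50 mU/mL in the enzyme mix) and human liver microsomes (0.25 mg/mL final) were preincubated with compound and NADPH (0.25 mg/mL final) for 30 min at 37 C. Acetylthiocholine/DTNB was then added; thiocholine was read colorimetrically after 10 min at room temperature.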

Measured: Potency

Cc1nc([N+](=O)[O-])cn1-c1ccc([N+](=O)[O-])cc1
inactive: all assays above

COC(=O)/C=C\C(=O)O
inactive: all assays above

O=C(N[C@@H](c1ccccc1)[C@@H]1CCCCN1)c1cccc(C(F)(F)F)c1Cl
inactive: all assays above

O=C(O)c1cc(=O)c2ccccc2o1
inactive: all assays above

CN1CCCC(n2nc(Cc3ccc(Cl)cc3)c3ccccc3c2=O)CC1 (stereo unspecified)
active: [1] 17.4 µM | [2] 27.5 µM | [3] 13.8 µM
inactive: [4]

FC1(F)C(F)(F)C(F)(F)C2(F)C(F)(F)C(F)(F)C(F)(F)C(F)(F)C2(F)C1(F)F (stereo unspecified)
inactive: all assays above

CC(=O)SCC(CC(=O)c1ccc(C)cc1)C(=O)O (stereo unspecified)
inactive: all assays above

C=C(C)c1ccccc1
inactive: all assays above

OCCc1ccncc1
inactive: all assays above

O=C(Oc1cccc2cccnc12)c1ccccc1
inactive: all assays above

CC(C)(C)C(=O)/C=C/c1ccc(Cl)cc1
inactive: all assays above

NNc1nc(-c2ccc(N)cc2)cs1
inactive: all assays above

O=[N+]([O-])c1ccc(Nc2ccc(Nc3ccccc3)c(S(=O)(=O)O)c2)c([N+](=O)[O-])c1
inactive: all assays above

NCCCN1CCOCC1
inactive: all assays above
